Measurements: article PMC6212790, “How bacterial xenogeneic silencer rok distinguishes foreign from self DNA in its resident genome”
Over roughly 33,000 sequences, “e-score” has its median near -0.038; the highest 2% begin near 0.33. This excerpt belongs to a sample that is enriched for the highest values.

These sequences were tested against T1, GST-Rok-C97-191 (Bacillus subtilis subsp. subtilis str. …, UniProt O34857 97-191) (assay: protein binding microarray; Rok is a gene silencer of Bacillus subtilis; high values mean tight binding). Settings: protein: recombinant; tags: GST (pTH5325, pDEST15-Magic modified); dsDNA, one strand shown.
T1 sequence: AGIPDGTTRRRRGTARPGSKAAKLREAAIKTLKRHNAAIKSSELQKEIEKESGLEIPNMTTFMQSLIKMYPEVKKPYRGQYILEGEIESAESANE
Method in brief: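 Each has a 25-mer constant primer and a 35-mer variable part from a de Bruijn sequence of order 10, covering every non-palindromic 8-mer at least 32 times (palindromic 16). Preference for each 8-mer is given as a rank-based, unitless enrichment score (E-score). Its range runs from 0.5 (most favored) to −0.5 (most disfavored).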

| Sequence | binding signal |
| --- | --- |
| CAAGCAGA | 0.0345 E-score |
| GAACTACA | 0.252 E-score |
| GAGAGTGC | -0.103 E-score |
| CTACCATC | 0.421 E-score |
| ATATAGCA | 0.3 E-score |
| CAGTTGAC | 0.0118 E-score |
| TAAGTGCA | 0.0583 E-score |
| CTGTCCAA | -0.154 E-score |
| AAATATAA | 0.269 E-score |
| AATTACTC | 0.255 E-score |
| CGAACTAC | 0.373 E-score |
| CATCAGAC | -0.171 E-score |
| ACAGGTTC | -0.0931 E-score |
| CAGCAGGA | -0.178 E-score |
| ATACATAA | 0.273 E-score |
| AAATGGTT | 0.177 E-score |
| CGGTCGCA | -0.0742 E-score |
| GATAGATC | 0.268 E-score |
| CGCGCTAA | 0.329 E-score |
| TCACTAGA | 0.155 E-score |
| GATCTAAC | 0.0254 E-score |
| CTCTATAA | 0.0363 E-score |
| GCGATGAA | -0.0177 E-score |
| TAATAATA | 0.424 E-score |
| GAAATTCA | 0.106 E-score |

| Sequence | binding signal |
| --- | --- |
| AGCTACAT | 0.368 E-score |
| CTAAGACC | -0.137 E-score |
| ATGCTACC | 0.00967 E-score |
| CTTGTGGC | -0.167 E-score |
| AAAGTAGT | 0.328 E-score |
| ATAGTACA | 0.347 E-score |
| ATTATGTA | 0.354 E-score |
| AGAGTAGA | 0.143 E-score |
| ACGTATAT | 0.373 E-score |
| CATGACTC | 0.0199 E-score |
| CGAAACCA | -0.131 E-score |
| GAATTCTA | 0.363 E-score |
| GACTACCC | 0.0938 E-score |
| GTTGGCTA | 0.0528 E-score |
| CGTACTAC | 0.305 E-score |
| AGTTACAG | 0.193 E-score |
| CAATATAA | 0.295 E-score |
| CCTACTTC | 0.0914 E-score |
| ATACAAAG | 0.17 E-score |
| CTTTTATA | 0.236 E-score |
| AAGAATCT | 0.0962 E-score |
| AGGTTGCG | -0.0431 E-score |
| ACTATCTA | 0.364 E-score |
| GTTAACTA | 0.376 E-score |
| TACTAGCA | 0.256 E-score |

| Sequence | binding signal |
| --- | --- |
| AACTAAAA | 0.347 E-score |
| CACGGGCA | -0.13 E-score |
| ATGTACCA | 0.335 E-score |
| ATATTAAC | 0.296 E-score |
| ATCTACTG | 0.423 E-score |
| CTATAGTC | 0.122 E-score |
| CAGTATTA | 0.188 E-score |
| GATGCATA | 0.176 E-score |
| ACCTTCCG | -0.0992 E-score |
| ATATTAAA | 0.385 E-score |
| TGCGACAA | -0.0569 E-score |
| AGCGGACG | 0.000189 E-score |
| AGCTACGA | 0.191 E-score |
| ATCTACTC | 0.206 E-score |
| CATGTTAC | 0.15 E-score |
| CTCTATAC | 0.143 E-score |
| CTAGCTAC | 0.163 E-score |
| CCTTCTCC | -0.165 E-score |
| AATAGTAT | 0.332 E-score |
| TGAGGTAA | 0.126 E-score |
| GTCTACAA | -0.0759 E-score |
| ATAGATAT | 0.415 E-score |
| GATCTACC | 0.35 E-score |
| GATAAGCA | 0.0731 E-score |
| ATACCACG | 0.0833 E-score |

| Sequence | binding signal |
| --- | --- |
| AATTTCTG | 0.128 E-score |
| ACATCCTG | -0.137 E-score |
| CTATGGTA | 0.211 E-score |
| AATACGCT | -0.133 E-score |
| ATCGTAGC | -0.0487 E-score |
| CGGCTAAC | 0.00729 E-score |
| GAACCTAC | 0.198 E-score |
| ACATATGA | 0.00179 E-score |
| ATGACCTG | -0.0486 E-score |
| TAATAGTA | 0.423 E-score |
| GGTATATA | 0.406 E-score |
| CTAACTAA | 0.288 E-score |
| AGCAATTG | 0.332 E-score |
| ACGACTTC | 0.0725 E-score |
| GTCCAATA | 0.0328 E-score |
| CATGTAAA | 0.25 E-score |
| CCTACCAG | 0.0329 E-score |
| ATACCTAT | 0.323 E-score |
| GTACCCAA | -0.0765 E-score |
| GACTATTA | 0.165 E-score |
| ATAGATAA | 0.325 E-score |
| CGAGTGTC | -0.0337 E-score |
| CCATAGCA | -0.0019 E-score |
| AAGTAAAG | 0.104 E-score |
| AATAGTTA | 0.32 E-score |

| Sequence | binding signal |
| --- | --- |
| GGATACTA | 0.167 E-score |
| AAGTTCCA | -0.0431 E-score |
| AGTGTAGG | 0.0625 E-score |
| AATGTCGT | -0.087 E-score |
| CGGTAGAG | -0.0194 E-score |
| CTAGTTTC | 0.422 E-score |
| AACCTCAA | -0.0809 E-score |
| CCGTAGAA | 0.289 E-score |
| AACTAAAC | 0.00571 E-score |
| ACATATAT | 0.4 E-score |
| AGTAATTC | 0.273 E-score |
| ACTAGAAG | 0.199 E-score |
| CGAAACTA | 0.425 E-score |
| ATAAAATG | 0.246 E-score |
| ATTCAGTC | 0.00215 E-score |
| TAAGTCAA | -0.0154 E-score |
| CACAAGTA | 0.205 E-score |
| GTATTAGA | 0.171 E-score |
| ACCCTTAT | 0.126 E-score |
| GTTATATA | 0.31 E-score |
| CTAAGTAG | 0.275 E-score |
| AAATTCTC | 0.0486 E-score |
| GTATAATA | 0.413 E-score |
| CAACGAAA | 0.00998 E-score |
| CAATAATA | 0.312 E-score |

| Sequence | binding signal |
| --- | --- |
| AAAGTAGG | 0.262 E-score |
| AATTACAT | 0.339 E-score |
| AAGGTTGA | 0.063 E-score |
| CTCTATTA | 0.246 E-score |
| ACGGTAGT | 0.408 E-score |
| TACCGATA | 0.339 E-score |
| AAATAGTA | 0.427 E-score |
| CTACCATA | 0.324 E-score |
| AGTCAACT | 0.173 E-score |
| ATATTCTC | 0.327 E-score |
| GAATACTA | 0.209 E-score |
| ATTCTTGC | 0.103 E-score |
| CAATTACC | 0.0477 E-score |
| AAACTACC | 0.473 E-score |
| ATATACAG | 0.317 E-score |
| ACCACTCG | -0.181 E-score |
| ACCGTAGT | 0.0984 E-score |
| AATTTAAT | 0.321 E-score |
| TAATATTA | 0.287 E-score |
| CGACTTGA | 0.0696 E-score |
| GCTAATAA | 0.212 E-score |
| ACTACTTC | 0.226 E-score |
| CATTAAGG | -0.0335 E-score |
| CCAAGTTC | -0.0242 E-score |
| GTTAGTAA | 0.163 E-score |

| Sequence | binding signal |
| --- | --- |
| CTTAACTA | 0.273 E-score |
| CATTGCTA | 0.118 E-score |
| AAATAGCA | 0.0458 E-score |
| AATATCTG | 0.2 E-score |
| AGCTAGAT | 0.152 E-score |
| GAATCGGA | -0.078 E-score |
| ACCGGTAA | 0.192 E-score |
| AGATATCC | 0.00982 E-score |
| CAATTCTA | 0.287 E-score |
| ACTACTCT | 0.19 E-score |
| ACTTTCTC | 0.0481 E-score |
| AAATGCTT | -0.000293 E-score |
| CGTAGGCA | -0.0837 E-score |
| GCGATGCC | -0.131 E-score |
| AGGTAATA | 0.328 E-score |
| ATAGTACG | 0.248 E-score |
| AGCATAAT | 0.369 E-score |
| CGTTATCA | 0.165 E-score |
| AAATACAC | 0.25 E-score |
| CTACTGAA | 0.098 E-score |
| CCTACAGA | 0.064 E-score |
| AGCTAGAA | 0.322 E-score |
